Results taken from PubChem BioAssay AID1159580 (chemical genetic matrix, 2015).
Out of some 5,500 compounds screened, about 2,000 (36%) were called active. Roughly 18% stayed inconclusive and do not appear here. Cut-off read from the data, not from the text of the source: active = normalized growth mostly below about 0.91 (no sharp cut-off); inconclusive = no clear call, values can overlap the other calls; inactive = mostly above about 0.92. Some of the results follow.

Experiment: chemical genetic growth profiling, strain panel (AID 1159580);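 note: tested at 20 µM; growth read once vehicle control cultures reached saturation at 30 °C; 1 = growth at the plate median or of vehicle wells; lower values mean less growth of the strain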
Settings: growth OD
[1] = S. cerevisiae deletion strains, locus YGR078C, strain PAC10, stronger effect = lower value
[2] = S. cerevisiae deletion strains, locus YJR075W, strain HOC1, stronger effect = lower value
[3] = S. cerevisiae deletion strains, locus YMR263W, strain SAP30, stronger effect = lower value
[4] = S. cerevisiae deletion strains, locus YNL153C, strain GIM3, stronger effect = lower value
[5] = S. cerevisiae deletion strains, locus YNL322C, strain KRE1, stronger effect = lower value
[6] = S. cerevisiae deletion strains, locus YPL055C, strain LGE1, stronger effect = lower value

Measured: normalized growth

COc1c(Br)cc([N+](=O)[O-])c(OC)c1C(N)=O
inactive: S. cerevisiae deletion strains, locus YBR229C, strain ROT2, stronger effect = lower value 1.03 | S. cerevisiae deletion strains, locus YCL061C, strain MRC1, stronger effect = lower value 1.01 | S. cerevisiae deletion strains, locus YDL101C, strain DUN1, stronger effect = lower value 1.03 | S. cerevisiae deletion strains, locus YDL134C, strain PPH21, stronger effect = lower value 1.01 | S. cerevisiae deletion strains, locus YDR150W, strain NUM1, stronger effect = lower value 0.986 | S. cerevisiae deletion strains, locus YEL061C, strain CIN8, stronger effect = lower value 1.02 | [1] 1.02 | S. cerevisiae deletion strains, locus YHR030C, strain SLT2, stronger effect = lower value 1.07 | S. cerevisiae deletion strains, locus YHR087W, strain rtc3, stronger effect = lower value 1.01 | S. cerevisiae deletion strains, locus YJL187C, strain SWE1, stronger effect = lower value 1 | S. cerevisiae deletion strains, locus YJR043C, strain POL32, stronger effect = lower value 1.04 | [2] 1.01 | S. cerevisiae deletion strains, locus YLR039C, strain RIC1, stronger effect = lower value 1.02 | S. cerevisiae deletion strains, locus YLR058C, strain SHM2 (second series), stronger effect = lower value 1.01 | S. cerevisiae deletion strains, locus YLR085C, strain ARP6, stronger effect = lower value 1.02 | S. cerevisiae deletion strains, locus YLR262C, strain YPT6, stronger effect = lower value 1.01 | S. cerevisiae deletion strains, locus YML094W, strain GIM5, stronger effect = lower value 1 | S. cerevisiae deletion strains, locus YMR219W, strain ESC1, stronger effect = lower value 1.03 | [3] 0.946 | [4] 1.02 | S. cerevisiae deletion strains, locus YNL298W, strain CLA4 (second series), stronger effect = lower value 1.01 | [5] 1.02 | S. cerevisiae deletion strains, locus YNR030W, strain Alg12, stronger effect = lower value 1.03 | [6] 0.928 | S. cerevisiae deletion strains, locus YPL241C, strain CIN2, stronger effect = lower value 1.02 | S. cerevisiae deletion strains, locus YPR135W, strain CTF4, stronger effect = lower value 1.1 | S. cerevisiae strains, strain wild type, stronger effect = lower value 1.03

CN1C2CCC1CC(OC(=O)c1c[nH]c3ccccc13)C2 (stereo not drawn)
inactive: S. cerevisiae deletion strains, locus YAL040C, strain CLN3, stronger effect = lower value 0.995 | S. cerevisiae deletion strains, locus YCL061C, strain MRC1 (second series), stronger effect = lower value 1 | S. cerevisiae deletion strains, locus YDR363W, strain ESC2, stronger effect = lower value 1.01 | S. cerevisiae deletion strains, locus YER002W, strain NOP16, stronger effect = lower value 0.994 | [1] 1.02 | [2] 1 | [3] 1 | S. cerevisiae deletion strains, locus YMR307W, strain GAS1, stronger effect = lower value 1.01 | S. cerevisiae deletion strains, locus YNL128W, strain TEP1, stronger effect = lower value 0.995 | [4] 1.01 | S. cerevisiae deletion strains, locus YNL175C, strain NOP13, stronger effect = lower value 1 | S. cerevisiae deletion strains, locus YNL197C, strain WHI3, stronger effect = lower value 1.02 | S. cerevisiae deletion strains, locus YNL224C, strain SQS1, stronger effect = lower value 0.985 | [5] 1.03 | S. cerevisiae deletion strains, locus YOR083W, strain WHI5 (second series), stronger effect = lower value 1.01 | [6] 1.02
